Data reported in PubChem BioAssay (NCATS).
Inconclusive results are not listed. Activity calls are given as the source filed them. Unless noted, the call rests on the fitted dose curve.

Assays:
[1] = biological target: Estrogen receptor (Homo sapiens) (UniProt P03372); test: qHTS assay for small molecule agonists of estrogen receptor alpha signaling (AID 588514);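 further: 0% = vehicle only and 100% = reference agonist; nearly all actives have a fitted effect of over 70% in size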
Summary of the method: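 EC50 and efficacy came from Hill fits of beta-lactamase reporter signal (CCF4 dye, 2 h at room temperature) scaled between DMSO and 20 nM 17-beta-estradiol. Agonist mode: HEK293 ER-alpha-UAS-bla cells in charcoal/dextran-stripped serum medium, 18 h compound exposure at 37 C.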

[2] = biological target: Glucocorticoid receptor (Homo sapiens) (UniProt P04150); test: qHTS assay for small molecule agonists of glucocorticoid receptor signaling (AID 588532; active means well fitted curve in the direction sought with a large enough effect in the signal ratio, with a control signal flat; the % refers to the signal ratio;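 further: 100% = dexamethasone at 0.1 µM and 0% = DMSO only wells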); conditions: HeLa MMTV-bla, beta-lactamase ratio, agonist, 18 h; activation: stronger effect = higher value, percent of dexamethasone control, DMSO zero
Sequence of Glucocorticoid receptor (Homo sapiens) (P04150 whole entry, looked up): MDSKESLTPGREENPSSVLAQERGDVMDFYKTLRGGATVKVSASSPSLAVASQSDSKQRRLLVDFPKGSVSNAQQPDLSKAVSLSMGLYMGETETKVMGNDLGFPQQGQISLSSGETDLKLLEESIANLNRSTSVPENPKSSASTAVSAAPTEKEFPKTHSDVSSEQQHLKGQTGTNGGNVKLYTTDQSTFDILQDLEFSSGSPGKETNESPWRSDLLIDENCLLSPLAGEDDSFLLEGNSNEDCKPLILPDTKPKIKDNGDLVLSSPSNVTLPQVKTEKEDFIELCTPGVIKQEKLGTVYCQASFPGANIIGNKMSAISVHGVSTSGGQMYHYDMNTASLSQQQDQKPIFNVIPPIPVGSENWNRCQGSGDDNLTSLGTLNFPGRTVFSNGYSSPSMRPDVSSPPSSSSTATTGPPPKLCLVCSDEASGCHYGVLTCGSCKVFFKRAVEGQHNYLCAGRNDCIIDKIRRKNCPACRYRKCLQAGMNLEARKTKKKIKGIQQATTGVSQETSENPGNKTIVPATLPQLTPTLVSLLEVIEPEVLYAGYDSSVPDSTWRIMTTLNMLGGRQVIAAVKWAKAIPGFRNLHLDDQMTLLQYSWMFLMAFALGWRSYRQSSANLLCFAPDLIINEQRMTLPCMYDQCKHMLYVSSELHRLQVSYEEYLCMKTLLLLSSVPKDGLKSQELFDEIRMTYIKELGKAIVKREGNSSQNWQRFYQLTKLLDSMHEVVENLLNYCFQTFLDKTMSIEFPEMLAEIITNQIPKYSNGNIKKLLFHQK
Summary of the method: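 Stimulation of a glucocorticoid response element-driven beta-lactamase gene was measured in HeLa cells. Responses were scaled between DMSO basal and 0.1 uM dexamethasone, then fitted for half-maximal stimulation.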

[3] = biological target: Peroxisome proliferator-activated receptor delta (Homo sapiens) (UniProt Q03181); test: qHTS assay for small molecule agonists of peroxisome proliferator-activated receptor delta signaling (AID 588534);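 further: 0% = DMSO basal wells and 100% = positive control agonist at 10 µM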
Sequence of Peroxisome proliferator-activated receptor delta (Homo sapiens) (Q03181 whole entry, looked up): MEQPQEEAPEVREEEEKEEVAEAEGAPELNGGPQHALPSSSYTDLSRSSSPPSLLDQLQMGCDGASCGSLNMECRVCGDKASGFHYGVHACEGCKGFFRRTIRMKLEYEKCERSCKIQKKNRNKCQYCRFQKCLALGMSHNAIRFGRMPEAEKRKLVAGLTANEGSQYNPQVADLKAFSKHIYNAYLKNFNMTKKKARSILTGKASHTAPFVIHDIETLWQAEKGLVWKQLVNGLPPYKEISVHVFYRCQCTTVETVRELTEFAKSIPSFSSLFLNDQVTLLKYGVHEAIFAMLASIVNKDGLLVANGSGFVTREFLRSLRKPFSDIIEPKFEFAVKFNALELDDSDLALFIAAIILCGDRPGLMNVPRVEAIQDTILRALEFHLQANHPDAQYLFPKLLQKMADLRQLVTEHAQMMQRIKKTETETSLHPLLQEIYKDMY
Summary of the method: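 Agonist-mode beta-lactamase reporter readout (CCF4 dye, 2 h at RT) after 18 h at 37 °C exposure to a titration; Hill-equation fitting gave EC50 and maximal response.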

[4] = biological target: Peroxisome proliferator-activated receptor gamma (Homo sapiens) (UniProt P37231); test: qHTS assay for small molecule agonists of peroxisome proliferator-activated receptor gamma signaling (AID 588536; active means well fitted curve in the direction sought with a large enough effect in the signal ratio, with a control signal flat, not every such curve was filed as active; the % refers to the signal ratio;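 further: 0% = DMSO basal wells and 100% = rosiglitazone at 2 µM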)
Sequence of Peroxisome proliferator-activated receptor gamma (Homo sapiens) (P37231 whole entry, looked up): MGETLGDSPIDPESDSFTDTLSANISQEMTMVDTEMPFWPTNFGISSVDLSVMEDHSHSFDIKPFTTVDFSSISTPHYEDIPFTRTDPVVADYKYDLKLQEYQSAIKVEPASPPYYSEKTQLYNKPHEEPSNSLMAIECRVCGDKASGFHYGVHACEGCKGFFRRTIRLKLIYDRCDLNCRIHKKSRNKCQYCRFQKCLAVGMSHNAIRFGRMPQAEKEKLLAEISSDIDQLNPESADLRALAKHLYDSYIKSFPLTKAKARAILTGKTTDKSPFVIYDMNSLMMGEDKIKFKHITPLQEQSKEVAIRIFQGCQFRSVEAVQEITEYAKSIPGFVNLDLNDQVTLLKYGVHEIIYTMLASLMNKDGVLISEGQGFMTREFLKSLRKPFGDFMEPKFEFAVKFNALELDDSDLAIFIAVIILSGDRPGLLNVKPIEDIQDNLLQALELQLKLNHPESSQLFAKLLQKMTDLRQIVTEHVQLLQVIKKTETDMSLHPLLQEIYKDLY
Summary of the method: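 Compound treatment: 16 h, 37 C, HEK293 GeneBLAzer cells. Detection: CCF4, 2 h RT. Values: Hill-fit EC50, efficacy as % of 2 uM rosiglitazone.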

[5] = biological target: Vitamin D3 receptor (Homo sapiens) (UniProt P11473); test: qHTS assay for small molecule antagonists of vitamin D receptor signaling (AID 588541);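 further: receptor activated by calcitriol during compound treatment; series mostly up to about 77 µM; on the % scale 0 is the no-effect control and ±100 the full control effect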
Sequence of Vitamin D3 receptor (Homo sapiens) (P11473 whole entry, looked up): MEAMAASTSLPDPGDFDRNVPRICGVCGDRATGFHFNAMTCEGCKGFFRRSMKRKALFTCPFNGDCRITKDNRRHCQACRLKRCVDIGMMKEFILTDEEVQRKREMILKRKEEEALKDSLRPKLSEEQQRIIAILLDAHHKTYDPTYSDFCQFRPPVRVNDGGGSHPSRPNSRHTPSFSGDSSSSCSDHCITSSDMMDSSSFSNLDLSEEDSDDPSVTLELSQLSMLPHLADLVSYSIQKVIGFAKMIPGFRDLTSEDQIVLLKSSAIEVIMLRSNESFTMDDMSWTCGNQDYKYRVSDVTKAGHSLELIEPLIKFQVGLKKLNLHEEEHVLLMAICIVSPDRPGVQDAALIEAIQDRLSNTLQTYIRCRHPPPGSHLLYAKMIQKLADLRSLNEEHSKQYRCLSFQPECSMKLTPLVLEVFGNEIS
Summary of the method: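 VDR-UAS-bla HEK293T cells (2000/well, 2% charcoal-stripped FBS) were treated with titrated compounds plus 1-alpha,25-dihydroxyvitamin D3 (50 nM or 3 nM final) for 16 h at 37 C. CCF4 beta-lactamase fluorescence was read; Hill fits gave IC50.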

[6] = biological target: Vitamin D3 receptor (Homo sapiens) (UniProt P11473); test: qHTS assay for small molecule agonists of vitamin D receptor signaling (AID 588543);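 further: 0% = DMSO basal and 100% = reference agonist control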
Summary of the method: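 Agonist-mode beta-lactamase reporter: HEK293T VDR-UAS-bla cells in charcoal-stripped 2% FBS, compound series 16 h 37 C, CCF4 2 h RT. EC50 from Hill fit, scaled against DMSO and 50 nM calcitriol control.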

[7] = biological target: Thyroid hormone receptor beta (Homo sapiens) (UniProt P10828); test: qHTS assay for small molecule agonists of thyroid hormone receptor beta signaling (AID 588545)
Sequence of Thyroid hormone receptor beta (Homo sapiens) (P10828 whole entry, looked up): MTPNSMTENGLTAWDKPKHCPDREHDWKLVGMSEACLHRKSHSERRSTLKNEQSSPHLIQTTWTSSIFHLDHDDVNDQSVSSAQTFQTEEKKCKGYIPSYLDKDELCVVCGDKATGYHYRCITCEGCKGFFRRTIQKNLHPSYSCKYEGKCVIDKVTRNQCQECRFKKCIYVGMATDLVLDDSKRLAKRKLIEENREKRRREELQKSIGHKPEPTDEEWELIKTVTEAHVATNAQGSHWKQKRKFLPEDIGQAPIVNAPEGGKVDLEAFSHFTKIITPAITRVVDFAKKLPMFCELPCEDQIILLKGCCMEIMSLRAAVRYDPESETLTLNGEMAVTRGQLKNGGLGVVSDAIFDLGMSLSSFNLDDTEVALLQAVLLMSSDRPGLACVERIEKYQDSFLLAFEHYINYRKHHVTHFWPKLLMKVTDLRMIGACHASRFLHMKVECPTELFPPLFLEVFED
Summary of the method: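 In this cell-based screen, titrated compounds act on HEK 293 cells held in medium with 2% charcoal/dextran FBS, NEAA and pyruvate for 18 hrs at 37 C. Responses are expressed relative to T3 (10 nM) as 100% and basal DMSO as 0%.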

[8] = qHTS assay for small molecule activators of the p53 signaling pathway (AID 651743; active means well fitted activation curve with a large enough effect in the signal ratio, not every such curve was filed as active; the % refers to the signal ratio; further: series mostly up to about 92 µM; % of control where 0% means no effect); conditions: HCT-116 p53RE-bla, beta-lactamase FRET ratio, 16 h; activation: stronger effect = higher value
Summary of the method: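 Agonist-mode quantitative HTS in HCT-116 cells carrying a p53-response-element beta-lactamase reporter; 16 h compound treatment at 37 C, then FRET substrate loading for 2 h at room temperature and fluorescence read.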

[9] = qHTS assay for small molecule activators of the nuclear factor-kappa B (NF-kB) signaling pathway (AID 651749; active means well fitted activation curve with a large enough effect in the signal ratio; the % refers to the signal ratio; further: series mostly up to about 77 µM; % of control where 0% means no effect); conditions: NF-kB-bla ME-180 cells, beta-lactamase FRET ratio, 16 h; activation: stronger effect = higher value
Summary of the method: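 Human ME-180 cervical cells with an NF-kB-bla construct; compounds added via 23 nL pin transfer, DMSO as vehicle; incubation 16 hr. Reporter activity measured by FRET disruption.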

[10] = qHTS assay for environmental chemicals that activate the Aryl hydrocarbon Receptor (AhR) signaling pathway (AID 651777; active means well fitted curve in the direction sought with a large enough effect; an effect the other way counts as inactive or inconclusive; further: % of control where 0% means no effect; nearly all actives have a fitted effect of over 15% in size); conditions: 1A2-DRE human hepatoma cells, luciferase, 24 h; activation: stronger effect = higher value
Summary of the method: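 AhR activation is scored as a rise in luciferase from a stable DRE–CYP1A2 promoter construct in human hepatoma cells. Treatment lasts 24 hr at 37 C; detection uses One-Glo after 30 min at room temperature.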

[11] = biological target: Peroxisome proliferator-activated receptor alpha (Homo sapiens) (UniProt Q07869); test: qHTS assay for small molecule agonists of the peroxisome proliferator-activated receptor alpha (PPARalpha) signaling pathway (AID 651778; active means well fitted curve in the direction sought with a large enough effect; an effect the other way counts as inactive or inconclusive; further: % of control where 0% means no effect); conditions: PathHunter PPARalpha complementation, chemiluminescence, 6 h; max response: stronger effect = higher value
Sequence of Peroxisome proliferator-activated receptor alpha (Homo sapiens) (Q07869 whole entry, looked up): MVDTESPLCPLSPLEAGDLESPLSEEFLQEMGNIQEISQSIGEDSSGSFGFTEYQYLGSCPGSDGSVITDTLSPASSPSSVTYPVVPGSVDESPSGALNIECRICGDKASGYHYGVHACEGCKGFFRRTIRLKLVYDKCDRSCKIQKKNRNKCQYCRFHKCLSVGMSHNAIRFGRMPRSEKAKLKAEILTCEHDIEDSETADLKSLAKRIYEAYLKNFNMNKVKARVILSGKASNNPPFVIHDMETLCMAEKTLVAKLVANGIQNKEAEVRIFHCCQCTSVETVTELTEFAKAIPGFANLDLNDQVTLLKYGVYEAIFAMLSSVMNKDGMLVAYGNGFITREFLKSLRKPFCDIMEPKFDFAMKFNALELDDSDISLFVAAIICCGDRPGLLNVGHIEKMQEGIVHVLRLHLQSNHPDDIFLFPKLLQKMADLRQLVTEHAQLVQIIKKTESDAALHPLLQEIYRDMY
Summary of the method: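 Cells plated at 2,000/well and held overnight at 37 C, 5% CO2, then compound added by pin tool for 6 hr; after PathHunter detection reagent and 60 min at room temperature, chemiluminescence from enzyme complementation was read.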

[12] = qHTS assay for small molecule agonists of the antioxidant response element (ARE) signaling pathway measured by Nrf2-dependant transcriptional activity - cell viability counter screen (AID 720653; active means well fitted curve in the direction sought with a large enough effect in the repeat runs; an effect the other way counts as inactive or inconclusive; further: on the % scale 0 is the no-effect control and ±100 the full control effect); conditions: ARE-bla HepG2 viability, CellTiter-Glo ATP luminescence, 16 h; max response: stronger effect = lower value
Summary of the method: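 ARE-bla HepG2 cells (2,000/well) rested 5 hrs at 37C/5% CO2, then exposed to compounds in DMSO for 16 hrs. Viability was read in the same wells as intracellular ATP by luminescence, 30 min at room temperature after reagent addition.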

[13] = qHTS assay for cell viability of HEK293 cells (AID 743288; active means well fitted curve in the direction sought with a large enough effect; an effect the other way counts as inactive or inconclusive; further: on the % scale 0 is the no-effect control and ±100 the full control effect; nearly all actives have a fitted effect of over 50% in size); conditions: ATP luminescence (CellTiter-Glo), 18 h; max response: stronger effect = lower value
Summary of the method: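 Readout is luciferase-coupled ATP content (CellTiter-Glo luminescence, 30 min room temperature) as a measure of metabolically competent cells. Parental HEK293 cells were plated 5 h or more before compound addition, then treated 18 h at 37 C.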

[14] = qHTS assay for cell viability of the p53RE-bla HCT-116 cell line (AID 743292; active means well fitted curve in the direction sought with a large enough effect; an effect the other way counts as inactive or inconclusive; further: on the % scale 0 is the no-effect control and ±100 the full control effect; nearly all actives have a fitted effect of over 55% in size)
Summary of the method: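 Quantitative high-throughput format: compounds in DMSO were pinned onto p53RE-bla HCT-116 cells (4,000/well) and incubated 16 h at 37 C. Total intracellular ATP, read by CellTiter-Glo luminescence, reflects viable cell number.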

[15] = biological target: Nuclear receptor subfamily 1 group I member 2 (Rattus norvegicus) (UniProt Q9R1A7); test: qHTS assay for small molecule activators of the rat pregnane X receptor (rPXR) signaling pathway (AID 651751; call rule not given here; further: 0% is about no effect); conditions: rPXR reporter cells, luciferase (One-Glo), 24 h
Sequence of Nuclear receptor subfamily 1 group I member 2 (Rattus norvegicus) (Q9R1A7 whole entry, looked up): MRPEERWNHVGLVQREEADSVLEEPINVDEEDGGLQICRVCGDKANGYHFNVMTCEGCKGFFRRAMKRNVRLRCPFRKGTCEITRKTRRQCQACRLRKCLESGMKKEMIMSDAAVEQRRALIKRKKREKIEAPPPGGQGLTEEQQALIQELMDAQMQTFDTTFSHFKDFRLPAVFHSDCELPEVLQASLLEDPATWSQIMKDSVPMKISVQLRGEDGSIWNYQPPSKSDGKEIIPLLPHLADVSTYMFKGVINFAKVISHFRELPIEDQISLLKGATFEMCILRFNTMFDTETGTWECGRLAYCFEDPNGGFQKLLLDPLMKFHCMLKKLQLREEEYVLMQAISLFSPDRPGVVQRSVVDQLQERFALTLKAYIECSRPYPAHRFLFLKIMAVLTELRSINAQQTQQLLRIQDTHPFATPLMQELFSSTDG

[16] = qHTS assay for small molecule antagonists of retinoid X receptor alpha signaling (AID 588546; active means well fitted inhibition curve with a large enough effect in the signal ratio, with a control signal flat, not every such curve was filed as active; the % refers to the signal ratio;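 further: cells stimulated with 9-cis-retinoic acid as agonist; on the % scale 0 is the no-effect control and ±100 the full control effect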); conditions: HEK293T RXRa-UAS-bla, beta-lactamase ratio, antagonist mode; measured here: W530 green channel, cytotoxicity proxy
Summary of the method: (§1)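 Beta-lactamase reporter inhibition, read as CCF4 fluorescence ratio (ex 405, em 460/530 nm) after 2 h at RT. HEK293T UAS-bla cells, 2500/well, were stimulated with 9-cis-RA at 500 or 100 nM final alongside test compound for 18 h at 37 C.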

[17] = biological target: Retinoic acid receptor RXR-alpha (Homo sapiens) (UniProt P19793); test: as above; conditions: HEK293T RXRa-UAS-bla, beta-lactamase ratio, antagonist mode
Sequence of Retinoic acid receptor RXR-alpha (Homo sapiens) (P19793 whole entry, looked up): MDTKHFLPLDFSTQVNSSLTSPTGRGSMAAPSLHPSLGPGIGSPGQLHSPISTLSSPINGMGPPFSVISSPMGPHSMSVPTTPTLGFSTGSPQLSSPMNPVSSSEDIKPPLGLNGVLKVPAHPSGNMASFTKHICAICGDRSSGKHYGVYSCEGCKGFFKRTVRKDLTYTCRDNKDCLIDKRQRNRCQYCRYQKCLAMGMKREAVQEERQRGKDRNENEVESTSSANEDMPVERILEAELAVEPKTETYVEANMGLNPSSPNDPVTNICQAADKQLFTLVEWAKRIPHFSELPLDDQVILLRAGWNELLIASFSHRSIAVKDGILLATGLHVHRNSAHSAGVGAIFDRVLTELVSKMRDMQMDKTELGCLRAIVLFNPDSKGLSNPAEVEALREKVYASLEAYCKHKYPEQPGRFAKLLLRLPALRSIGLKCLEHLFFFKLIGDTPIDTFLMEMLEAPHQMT
Summary of the method: as §1

[18] = qHTS assay for small molecule agonists of the antioxidant response element (ARE) signaling pathway measured by Nrf2-dependant transcriptional activity (AID 720636; active means well fitted curve in the direction sought with a large enough effect in the repeat runs; an effect the other way counts as inactive or inconclusive;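 further: HepG2 cells with an ARE-driven luciferase reporter; % of control where 0% means no effect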)
Summary of the method: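 First, ARE-luc HepG2 cells attached for 6 hr at 37 C in 1% dialyzed FBS medium. Next, compound or DMSO was added and incubated 16 hr. Finally, ONE-Glo reagent was added and luminescence measured after 30 min.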

[19] = biological target: Retinoic acid receptor RXR-alpha (Homo sapiens) (UniProt P19793); test: qHTS assay for small molecule agonists of retinoid X receptor alpha signaling (AID 588544);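 further: 0% = DMSO basal wells and 100% = reference agonist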

Sequence of Estrogen receptor (Homo sapiens) (P03372 whole entry, looked up): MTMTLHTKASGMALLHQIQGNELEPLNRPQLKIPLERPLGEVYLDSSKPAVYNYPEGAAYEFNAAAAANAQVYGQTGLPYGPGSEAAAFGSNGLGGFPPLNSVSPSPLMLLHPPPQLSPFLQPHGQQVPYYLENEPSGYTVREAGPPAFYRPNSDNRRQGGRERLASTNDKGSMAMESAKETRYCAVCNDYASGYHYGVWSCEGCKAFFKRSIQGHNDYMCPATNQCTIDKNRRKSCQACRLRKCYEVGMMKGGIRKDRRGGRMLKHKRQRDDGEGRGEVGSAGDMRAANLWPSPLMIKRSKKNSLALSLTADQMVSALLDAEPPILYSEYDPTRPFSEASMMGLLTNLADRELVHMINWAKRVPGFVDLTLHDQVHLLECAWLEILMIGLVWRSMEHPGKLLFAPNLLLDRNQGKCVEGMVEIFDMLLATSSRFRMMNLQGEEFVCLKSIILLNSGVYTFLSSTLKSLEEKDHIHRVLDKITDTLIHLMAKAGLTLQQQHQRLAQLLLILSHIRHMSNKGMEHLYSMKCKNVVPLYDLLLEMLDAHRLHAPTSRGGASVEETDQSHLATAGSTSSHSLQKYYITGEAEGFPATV

O=C(Nc1ccccc1)Nc1ccnc(Cl)c1
inactive: Potency [1] | activation [2] -0.972% | outcome [3] | Potency [4] | Potency [5] | outcome [6] | Potency [7] | activation [8] 4.1% | activation [9] -0.762% | activation [10] 11% | max response [11] -0.317% | max response [12] -3.22% | max response [13] -3.84% | Potency [14] | max response [15] 9.67%

CCOP(=O)(NC(C)C)Oc1ccc(S(C)(=O)=O)c(C)c1 (stereo unspecified)
-11.4%: max response [16]
inactive: Potency [1] | activation [2] 2.64% | outcome [3] | Potency [4] | Potency [5] | outcome [6] | max response [17] 6.87% | activation [8] 0.006% | activation [9] -0.438% | activation [10] 1.16% | max response [11] -2.16% | Potency [18] | max response [12] -4.32% | max response [13] -9.88% | Potency [14] | max response [15] 4.77%

Nc1c(Cl)c(F)nc(OCC(=O)O)c1Cl
-12.1%: max response [16]
inactive: Potency [1] | activation [2] -4.31% | Potency [4] | Potency [5] | Potency [19] | max response [17] -9.36% | activation [8] 0.955% | activation [9] 0.422% | activation [10] 1.14% | max response [11] 0.318% | Potency [18] | max response [12] 1.18% | max response [13] 4.54% | Potency [14] | max response [15] -2.68%

CCOP(=O)(OCC)SCSP(=S)(OCC)OCC
inactive: Potency [1] | activation [2] -5.04% | outcome [3] | Potency [4] | Potency [5] | Potency [7] | max response [17] -11.3% | activation [8] -1.69% | activation [9] 1.64% | activation [10] 6.55% | max response [11] -0.113% | max response [12] -1.01% | max response [13] -5.51% | Potency [14]
-5.91%: max response [16]

CC(C)(C)OOC(C)(C)c1ccc(C(C)(C)OOC(C)(C)C)cc1
-15.9%: max response [16]
inactive: Potency [1] | activation [2] -6.76% | outcome [3] | Potency [5] | outcome [6] | Potency [19] | Potency [7] | max response [17] -5.44% | activation [8] 0.499% | activation [9] 0.854% | activation [10] 0.613% | max response [11] 0.719% | Potency [18] | max response [12] -7.74% | max response [13] -8.57% | Potency [14] | max response [15] 4.08%

CCOP(N)(=O)Oc1ccc(SC)c(C)c1 (stereo unspecified)
inactive: Potency [1] | activation [2] -9.53% | outcome [3] | Potency [4] | Potency [5] | outcome [6] | Potency [19] | Potency [7] | max response [17] -26.2% | activation [8] -1.01% | activation [9] 0.0027% | activation [10] 0.564% | max response [11] -3.39% | Potency [18] | max response [12] -8.16% | max response [13] -8.45% | Potency [14] | max response [15] 4.69%
-11.1%: max response [16]

CS/C(C)=N/OC(=O)N(C)SN(C)C(=O)O/N=C(\C)SC
3.2%: max response [16]
inactive: Potency [1] | activation [2] 10.5% | outcome [3] | Potency [4] | Potency [7] | max response [17] 15.5% | activation [8] -1.16% | activation [9] -0.513% | activation [10] 3.44% | max response [11] -1.01% | Potency [18] | max response [12] 6.17% | max response [13] -6.07% | Potency [14] | max response [15] -5.16%
